# Laboratory results as given in PubChem BioAssay (NCATS).
# Inconclusive results are not listed. The source made the active and inactive calls. The call rests on the fitted dose curve; in most records, active means well fitted curve in the direction sought with a large enough effect; inconclusive means small, poorly fitted or top-dose-only effect, or another doubt; inactive means no such curve, though single readings can be large; an effect the other way counts as inactive or inconclusive.
# Legend:
# [1] = Quantitative High-Throughput drug screen in 47 multiple myeloma cell lines against the NCATS MIPE library collection: KMM1_JCRB cell viability assay (AID 1918960); further: nearly all actives have a fitted effect of over 30% in size; further: potency means the concentration at half of the fitted maximal effect
# Procedure, shortened: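 Here, 48 h treatment with MIPE 4.0 agents at 37 °C preceded an ATP luminescence read. Plating density was 500 cells per well.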
# [2] = Quantitative High-Throughput drug screen in 47 multiple myeloma cell lines against the NCATS MIPE library collection: JIM3_ECACC cell viability assay (AID 1918963; further: nearly all actives have a fitted effect of over 35% in size; further: potency means the concentration at half of the fitted maximal effect)
# Procedure, shortened: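 Viability readout: CellTiter-Glo luminescence following 5 min room-temperature incubation with reagent. Prior exposure: 48 h, 37C, humidified 5% CO2, 500 cells per well.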
# [3] = Quantitative High-Throughput drug screen in 47 multiple myeloma cell lines against the NCATS MIPE library collection: INA6_PLB cell viability assay (AID 1918965; further: nearly all actives have a fitted effect of over 55% in size; further: potency means the concentration at half of the fitted maximal effect)
# Procedure, shortened: (§1)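 Approved and investigational drugs from MIPE 4.0 were added by pin tool to 500 cells per well. After 48 hours at 37C, ATP-based CellTiter-Glo luminescence indicated remaining viability.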
# [4] = Quantitative High-Throughput drug screen in 47 multiple myeloma cell lines against the NCATS MIPE library collection: Karpas25_ECACC cell viability assay (AID 1918968; further: nearly all actives have a fitted effect of over 35% in size; further: potency means the concentration at half of the fitted maximal effect)
# Procedure, shortened: (§2)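 Relative luminescence from CellTiter-Glo served as the viability signal, referenced to DMSO-treated (100%) and cell-free medium (0%) controls. Treatment lasted 48 hours at 37C with 500 cells per well.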
# [5] = Quantitative High-Throughput drug screen in 47 multiple myeloma cell lines against the NCATS MIPE library collection: KMS12BM_JCRB cell viability assay (AID 1918971); further: nearly all actives have a fitted effect of over 35% in size; further: potency means the concentration at half of the fitted maximal effect
# Procedure, shortened: (§3)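 Steps: seed 500 cells per well; pin-transfer MIPE 4.0 library; incubate 48 h at 37C, 5% CO2, humidified; add CellTiter-Glo, 5 min room temperature; read luminescence.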
# [6] = Quantitative High-Throughput drug screen in 47 multiple myeloma cell lines against the NCATS MIPE library collection: KMS26_JCRB cell viability assay (AID 1918975); further: nearly all actives have a fitted effect of over 45% in size; further: potency means the concentration at half of the fitted maximal effect
# Procedure, shortened: as §3
# [7] = Quantitative High-Throughput drug screen in 47 multiple myeloma cell lines against the NCATS MIPE library collection: MMM1_PLB cell viability assay (AID 1918976); further: potency means the concentration at half of the fitted maximal effect; nearly all actives have a fitted effect of over 35% in size
# Procedure, shortened: (§4)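 MIPE 4.0 approved/investigational drugs; 500 cells/well; 48 h 37 °C humidified 5% CO2; CTG luminescence readout; DMSO = 100%, media = 0% viability.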
# [8] = Quantitative High-Throughput drug screen in 47 multiple myeloma cell lines against the NCATS MIPE library collection: OCIMY1_PLB cell viability assay (AID 1918979); further: nearly all actives have a fitted effect of over 35% in size; further: potency means the concentration at half of the fitted maximal effect
# Procedure, shortened: as §4
# [9] = Quantitative High-Throughput drug screen in 47 multiple myeloma cell lines against the NCATS MIPE library collection: MM1S_ATCC cell viability assay (AID 1918980); further: nearly all actives have a fitted effect of over 45% in size; further: potency means the concentration at half of the fitted maximal effect
# Procedure, shortened: as §4
# [10] = Quantitative High-Throughput drug screen in 47 multiple myeloma cell lines against the NCATS MIPE library collection: H1112_PLB cell viability assay (AID 1918967; further: nearly all actives have a fitted effect of over 30% in size; further: potency means the concentration at half of the fitted maximal effect)
# Procedure, shortened: as §2
# [11] = Quantitative High-Throughput drug screen in 47 multiple myeloma cell lines against the NCATS MIPE library collection: KMS27_JCRB cell viability assay (AID 1918970); conditions: KMS27 myeloma cells, CellTiter-Glo ATP viability, 48 h; viability (% of DMSO): at 45.8 µM (top of the series); further: nearly all actives have a fitted effect of over 30% in size; further: potency means the concentration at half of the fitted maximal effect
# Procedure, shortened: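 KMS27_JCRB myeloma cells, 500 per well, exposed 48 h at 37 C, 5% CO2 to MIPE 4.0 compounds. Viability from ATP by CellTiter-Glo luminescence, normalized to DMSO (100%) and medium-only (0%) wells.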
# [12] = Quantitative High-Throughput drug screen in 47 multiple myeloma cell lines against the NCATS MIPE library collection: KMS12PE_JCRB cell viability assay (AID 1918972); further: nearly all actives have a fitted effect of over 30% in size; further: potency means the concentration at half of the fitted maximal effect
# Procedure, shortened: as §1
# [13] = Quantitative High-Throughput drug screen in 47 multiple myeloma cell lines against the NCATS MIPE library collection: NCIH929_DSMZ cell viability assay (AID 1918978); further: nearly all actives have a fitted effect of over 35% in size; further: potency means the concentration at half of the fitted maximal effect
# Procedure, shortened: as §4
# [14] = Quantitative High-Throughput drug screen in 47 multiple myeloma cell lines against the NCATS MIPE library collection: JJN3_DSMZ cell viability assay (AID 1918966; further: nearly all actives have a fitted effect of over 50% in size; further: potency means the concentration at half of the fitted maximal effect)
# Procedure, shortened: as §2
# [15] = Quantitative High-Throughput drug screen in 47 multiple myeloma cell lines against the NCATS MIPE library collection: KMS20_JCRB cell viability assay (AID 1918973); further: nearly all actives have a fitted effect of over 45% in size
# Procedure, shortened: as §2
# [16] = Quantitative High-Throughput drug screen in 47 multiple myeloma cell lines against the NCATS MIPE library collection: MOLP8_DSMZ cell viability assay (AID 1918977); further: nearly all actives have a fitted effect of over 45% in size
# Procedure, shortened: as §4
# [17] = Quantitative High-Throughput drug screen in 47 multiple myeloma cell lines against the NCATS MIPE library collection: KMS21BM_JCRB cell viability assay (AID 1918974); conditions: ATP luminescence, 48 h; viability: at 45.8 µM (top of the series); further: potency means the concentration at half of the fitted maximal effect
# Procedure, shortened: as §2
# [18] = Quantitative High-Throughput drug screen in 47 multiple myeloma cell lines against the NCATS MIPE library collection: JIM1_ECACC cell viability assay (AID 1918964; further: potency means the concentration at half of the fitted maximal effect)
# Procedure, shortened: as §2
SMILES,Potency [1],Potency [2],Potency [3],Potency [4],Potency [5],Potency [6],Potency [7],Potency [8],Potency [9],Potency [10],Potency [11],Potency [12],Potency [13],Potency [14],Potency [15],Potency [16],Potency [17],Potency [18]
CC(O)=C(C#N)C(=O)Nc1ccc(C(F)(F)F)cc1,inactive,23.5 µM (active),26.4 µM (active),26.4 µM (active),14.8 µM (active),18.7 µM (active),3.72 µM (active),inactive,16.6 µM (active),,,,,,,,,
COc1ccc2cc1Oc1ccc(cc1)C[C@H]1c3cc(c(OC)cc3CCN1C)Oc1c(OC)c(OC)cc3c1[C@H](C2)N(C)CC3,5.9 µM (active),18.7 µM (active),18.7 µM (active),20.9 µM (active),13.2 µM (active),14.8 µM (active),6.62 µM (active),18.7 µM (active),18.7 µM (active),20.9 µM (active),3.72 µM (active),4.69 µM (active),20.9 µM (active),,,,,
C[C@]12CC[C@@H]3c4ccc(O)cc4CC[C@H]3[C@H]1[C@@H](O)[C@@H](O)[C@H]2O,inactive,inactive,inactive,26.4 µM (active),,inactive,,inactive,26.4 µM (active),inactive,inactive,,inactive,,,,,
CN1C(=O)C(Cc2c[nH]c3ccccc23)NC1=S (centres undefined),inactive,inactive,inactive,13.2 µM (active),13.2 µM (active),inactive,11.8 µM (active),inactive,inactive,inactive,,,inactive,inactive,inactive,inactive,,
COc1cc(N2CCN(C)CC2)ccc1Nc1nc(N)c(C(=O)c2c(Cl)cccc2Cl)s1,18.7 µM (active),,,,,4.18 µM (active),8.33 µM (active),,20.9 µM (active),inactive,23.5 µM (active),,inactive,,,,10.5 µM (active),
CO[C@H]1C=CO[C@@]2(C)Oc3c(C)c(O)c4c(O)c(c(C=NN5CCN(C)CC5)c(O)c4c3C2=O)NC(=O)C(C)=CC=C[C@H](C)[C@H](O)[C@@H](C)[C@@H](O)[C@@H](C)[C@H](OC(C)=O)[C@H]1C,inactive,,,,,,,,inactive,inactive,,,inactive,1.19 µM (active),,,,
CCCCc1ccc(NS(=O)(=O)c2ccc(C)c(C(=O)N3CCN(c4cccc(C)c4C)CC3)c2)cc1,inactive,16.6 µM (active),,,20.9 µM (active),23.5 µM (active),18.7 µM (active),,14.8 µM (active),,inactive,,,23.5 µM (active),,,,
COc1nccc(-c2c(-c3ccc(F)cc3)ncn2C2CCNCC2)n1,inactive,,10.5 µM (active),inactive,20.9 µM (active),inactive,13.2 µM (active),,,1.66 µM (active),,inactive,,,inactive,,,
COc1cc2nccc(Oc3ccc(NC(=O)Nc4cc(C)on4)c(Cl)c3)c2cc1OC,3.72 µM (active),,23.5 µM (active),20.9 µM (active),23.5 µM (active),16.6 µM (active),23.5 µM (active),,6.62 µM (active),,,,,26.4 µM (active),,,,
O=S(=O)(O)c1ccc2cc(N=Nc3cc(S(=O)(=O)O)c4cccnc4c3O)ccc2c1,inactive,,,inactive,16.6 µM (active),,3.72 µM (active),inactive,13.2 µM (active),,inactive,inactive,7.43 µM (active),18.7 µM (active),,,,
CCOC(=O)N1c2ccc(C(F)(F)F)cc2[C@@H](N(Cc2cc(C(F)(F)F)cc(C(F)(F)F)c2)C(=O)OC)C[C@H]1CC,inactive,,,,13.2 µM (active),,8.33 µM (active),16.6 µM (active),,inactive,inactive,inactive,8.33 µM (active),5.9 µM (active),,,,inactive
C[C@@H]1CCO[C@H]2Cn3cc(C(=O)NCc4ccc(F)cc4F)c(=O)c(O)c3C(=O)N12,inactive,,20.9 µM (active),18.7 µM (active),20.9 µM (active),,,inactive,20.9 µM (active),inactive,inactive,inactive,,,,,,23.5 µM (active)
O=C(O)Cc1cccc(OCCCN(Cc2cccc(C(F)(F)F)c2Cl)CC(c2ccccc2)c2ccccc2)c1,inactive,,,,3.32 µM (active),,6.62 µM (active),inactive,20.9 µM (active),,,inactive,18.7 µM (active),5.26 µM (active),,,,
CN1CCC[C@H]1CCO[C@](C)(c1ccccc1)c1ccc(Cl)cc1,inactive,,18.7 µM (active),,,inactive,,inactive,23.5 µM (active),,,,11.8 µM (active),,,inactive,,
COc1ccc2c(c1)CC[C@H]1[C@@H]2CC[C@]2(C)[C@@H](NCCCCCCN3C(=O)C=CC3=O)CC[C@H]12,inactive,inactive,,inactive,,,,inactive,,inactive,,inactive,inactive,,inactive,,,
Nc1ccn([C@@H]2O[C@H](CO)[C@@H](O)[C@H]2O)c(=O)n1,inactive,inactive,,,inactive,inactive,,,,,,inactive,inactive,inactive,,,,
